tim23-1 inh: tim23-1 yeast growth inhibition; inhibition, % at 20 µM; S. cerevisiae tim23-1 growth, BacTiter-Glo luminescence, 24 h; 330,000 compounds, 1.3% hits;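 active means growth inhibition of the mutant yeast at or above 50%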;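 further: temperature-sensitive mutant grown at 25 °C; plate controls were DMSO-treated mutant yeast for no effect and medium wells lacking yeast for full effect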
tim10-1 inh: growth inhibitors of tim10-1 mutant yeast; S. cerevisiae tim10-1 ts strain growth, BacTiter-Glo, 24 h; inhibition, % at 20 µM; 330,000 compounds, 2.2% hits;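 active means inhibition of at least 40%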;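 further: mutant grown at 25 °C; 0% = DMSO wells with yeast and 100% = wells holding no yeast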
PfHsp90 set2: reduces growth (ATP signal) of yeast expressing P. falciparum Hsp90; S. cerevisiae expressing PfHsp90, BacTiter-Glo ATP, 48 h; yeast lacking PDR1 and PDR3 efflux regulators; inhibition, % at 9.4 µM; 310,000 compounds, 0.32% hits; AID 504621;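 active means every replicate shows inhibition above about 80%, whatever the replicate mean, limit read from the data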;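 further: 0% = DMSO neutral controls and 100% = 20 µM radicicol positive controls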
V-ATPase pHluor: yeast V-ATPase proton transport regulation by pHLuorin | S. cerevisiae, pHLuorin cytosolic pH fluorescence | response, % at 10 µM | 350,000 compounds, 0.37% hits; in the data active means response mostly above about 7.3%, no sharp cut-off; inactive means mostly below about 5.4%; further: actives read high
TIM10 inh: growth inhibitors of TIM10 yeast strain | inhibition, % at 10 µM | S. cerevisiae TIM10 strain growth, BacTiter-Glo luminescence, 24 h | AID 463195 | 330,000 compounds, 1.4% hits;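 active means inhibition of 40% or more at the single tested concentration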;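 further: wild-type TIM10 isogenic control strain grown at permissive 25 °C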
SKKanGAS inh: inhibitors of SKKanGAS S. pyogenes growth in kanamycin (SK-promoter or general growth effect); 300,000 compounds, 1.3% hits; inhibition, % at 7.5 µM; BacTiter-Glo, 6 h;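 active means mean replicate score, as percent of positive control median, at least 50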;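 further: strain carries kanamycin resistance gene driven by streptokinase promoter and grows in 40 µg/ml kanamycin; loss of luminescence reflects streptokinase promoter inhibition or plain growth inhibition; 0% = median of DMSO wells and 100% = positive control at its reference dose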
tim10-1 confirm: confirmation of tim10-1 mutant yeast growth inhibitors | inhibition, % at 20 µM | 7,400 compounds, 56% hits | S. cerevisiae tim10-1 ts strain growth, BacTiter-Glo, 24 h | shares compounds with tim10-1 inh;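 active means inhibition of yeast growth at or above a set limit in either of two repeat tests at 20 µM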;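 further: tim10-1 mutant grown at permissive 25 °C to find synthetic lethal compounds; 0% = DMSO yeast wells and 100% = medium wells without yeast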
An asterisk follows results filed as active; ? = inconclusive; nt = no result given; + = active, no number. In the library only some 4.6% were active in any assay of this set; here they are far more common.

SMILES	tim23-1 inh	tim10-1 inh	PfHsp90 set2	V-ATPase pHluor	TIM10 inh	SKKanGAS inh	others
Cc1cccc(NC(=S)NNC(=O)c2csc(C(C)C)c2)c1	10	44*	12	3	34	0	tim10-1 confirm=28
COc1ccc(/C=C(\C#N)C(=O)NCC2CCCO2)cc1OC (stereo not drawn)	46	40*	nt	2	23	-13	tim10-1 confirm=11
COC(=O)c1ccc(C(=O)OC)c(NC(=S)N2CCCC(C)C2)c1 (stereo not drawn)	18	21	12	1	6	-2
O=C(CSc1cn[nH]n1)Nc1ccccc1C(=O)O	-4	-1	7	-1	2	-1
CN(C1CCCCC1)S(=O)(=O)c1ccc(NC(=O)c2ccco2)cc1	42	44*	-14	3	11	-4	tim10-1 confirm=29*
c1ccc(-c2nc(CSc3n[nH]c(-c4cccs4)n3)cs2)cc1	39	42*	5	2	37	-13	tim10-1 confirm=34*
c1ccc(-c2nc3ccccn3c2NCc2ccc3c(c2)OCO3)cc1	34	37	-30	-2	27	-3
Cc1cccc(NCC(=O)N/N=C\c2ccc[nH]2)c1	8	8	-32	2	10	4
O=[N+]([O-])c1cccc(S(=O)(=O)N2CCCCC2c2cccnc2)c1 (stereo not drawn)	28	26	9	1	15	6
COc1cc(/C=C2\CC/C(=C\c3ccc(OCCO)c(OC)c3)C2=O)ccc1OCCO	32	49*	-17	-1	10	38	tim10-1 confirm=40*
Nc1nnc(-c2ccccc2)c(-c2ccccc2)n1	12	41*	-18	-2	-2	-4	tim10-1 confirm=10
C/C(CC(=O)Nc1cccc(Cl)c1Cl)=N\NC(=O)c1ccccc1N	17	41*	-9	-3	25	-6	tim10-1 confirm=29
Cc1cc(=O)c(C(=O)Nc2cccc(C(=O)NC3CC3)c2)nn1-c1ccccc1	nt	nt	nt	-1	nt	nt
Cc1cccc(Nc2ncc3c(n2)CC(c2ccco2)CC3=O)c1 (stereo not drawn)	22	25	-10	-3	14	-1
CCCn1cnc2cc(NC(=O)c3ccco3)ccc21	46	0	6	-2	0	0
O=C(ON=C1CCN(S(=O)(=O)c2ccccc2)CC1)c1ccccc1	39	58*	nt	0	30	-5	tim10-1 confirm=56*
NC(=S)N=Nc1c(O)n(Cc2ccc(F)cc2)c2ccccc12	-35	29	-6	-3	-10	-8
Cc1ccccc1-n1nnnc1SCC(=O)NNC(=O)c1ccc(NC(=O)CC#N)cc1	9	7	-6	-3	7	nt
Cc1ccc(CNC(=O)[C@H](C)NC(=O)C2CCN(C(=O)[C@@H]3CCCN3C(=O)OC(C)(C)C)CC2)cc1	3	-9	19	-2	7	5
Cc1ccn2c(NC(=O)c3ccccc3)c(-c3cccs3)nc2c1	-4	6	nt	-5	-21	2
O=C(Nc1ccc(S(=O)(=O)Nc2ncccn2)cc1)C1CC(=O)N(c2ccc(Cl)cc2)C1 (stereo not drawn)	4	-10	-21	2	4	1
CCOC(=O)c1ccc2nc(NC(=O)c3cccs3)sc2c1	21	24	9	0	12	25
COCCNC(=S)N1CCc2cc(OC)c(OC)cc2C1COc1ccc(C(C)C)cc1 (stereo not drawn)	13	27	-9	0	7	14
CCn1c(-c2cc(-c3ccc(OC(C)C)cc3)nc3ccccc23)n[nH]c1=S	42	39	nt	0	30	-2
Cc1ccc(SCc2[nH]nc3c2C(c2ccc(C)o2)C(C#N)=C(N)O3)cc1 (stereo not drawn)	41	42*	0	-3	23	nt	tim10-1 confirm=38*
Cc1cc(/C=C(\C#N)C(=O)NCc2ccco2)c(C)n1C1CCCC1	37	46*	-9	1	-5	10	tim10-1 confirm=31
Cn1nnc(NC(=S)NC(=O)c2cccc3c(Br)cccc23)n1	26	51*	-16	-1	18	-9	tim10-1 confirm=-12
CCCCCc1ccc(OCCCC[n+]2ccccc2)c(CCCCC)c1	-24	43*	38	0	-295	?	tim10-1 confirm=32*
CC(C)(C)c1ccc2c(c1)OC(C(=O)N/N=C\c1ccc[nH]1)CO2 (stereo not drawn)	34	42*	0	6	-41	-3	tim10-1 confirm=-103
